# Reference: PubChem BioAssay
# The source made the active and inactive calls.
# Tests used:
# [1] = test system: Human papillomavirus type 1a protein E7 (residues 44-93); experiment: small molecules binding HPV E7 44-93 – biochemical, small-molecule microarray, residues 44-93, 635 nm fluorescence, primary screen (AID 1108); settings: fluorescence 635 nm, higher = more signal;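 note: E7 fragment applied at 1 µg/mL in TBST for 1 h at 4 C; score combines spot fluorescence with its signal to noise ratio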
# [2] = hepatitis C replication reporter changes, two-sided – Huh7 cells, luciferase reporter, HCV replication inhibitor project, primary screen (AID 1109); settings: Huh7 HCV replicon luciferase reporter, 48 h; higher = more signal;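 note: huh7 hepatoma cells harbouring a luciferase neomycin HCV replicon reporter; luciferase luminescence as measure of HCV replicon replication; test concentration not given here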
# [3] = target: Left-right determination factor 2 (Homo sapiens) (UniProt O00292); experiment: small molecules binding LEFTY2 protein – biochemical, small-molecule microarray, 635 nm fluorescence scan, primary screen (AID 1110); settings: higher = more signal
# [4] = target: Calmodulin-1 (Homo sapiens) (UniProt P0DP23); experiment: small molecules binding calmodulin-1 with EGTA – biochemical, small-molecule microarray, Cy5-labelled CALM1, profiling panel (AID 1111); settings: Cy5-CALM1 binding fluorescence, higher = more signal;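 note: labelled calmodulin applied in Tris saline Tween buffer holding calcium plus EGTA and DTT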
# [5] = target: Calmodulin-1 (Homo sapiens) (UniProt P0DP23); experiment: small molecules binding Ca-loaded calmodulin-1 – biochemical, small-molecule microarray, Cy5-labelled CALM1, plus calcium, artefact control for SMM control-protein annotation, profiling panel (AID 1112); settings: Cy5-CALM1 binding fluorescence, higher = more signal;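 note: score merges spot fluorescence with signal to noise from triplicate slides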
# [6] = probe aWnt5a binding to arrayed compounds – biochemical, biotinylated probe, 635/667 nm fluorescence, primary screen (AID 1113); settings: small-molecule microarray, higher = more signal;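 note: score merges 667 nm fluorescence intensity with signal-to-noise per printed feature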
# [7] = probe aShh binding to arrayed compounds – biochemical, biotinylated probe, 635/667 nm fluorescence, primary screen (AID 1114); settings: small-molecule microarray, higher = more signal;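 note: probe is biotin-labelled aShh protein from a stem cell growth factor screen; measures binding of labelled protein to compounds printed on the slide; score merges feature fluorescence at 667 nm with signal-to-noise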
# [8] = probe aNog binding to arrayed compounds – biochemical, biotinylated probe, 635/667 nm fluorescence, primary screen (AID 1115); settings: small-molecule microarray, higher = more signal;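 note: probe is biotinylated aNog protein used at 0.15 µg/mL for 1 h at 4 C; z-score combines 667 nm fluorescence of each spot with its signal to noise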
# [9] = target: Torsin-1A-interacting protein 1 (Homo sapiens) (UniProt Q5JTV8); experiment: compound microarray binding of lysate hLAP1 – cell lysate, small-molecule microarray, COS7 lysate, 635/667 nm fluorescence, primary screen (AID 1116); settings: 635 nm fluorescence, higher = more signal
# [10] = target: Alpha-bungarotoxin (Bungarus multicinctus) (UniProt P60615); experiment: compounds binding labelled alpha-BTX control protein – biochemical, small-molecule microarray, Alexa647 label, 635/667 nm fluorescence, artefact control for SMM control protein annotation, profiling panel (AID 1117); settings: alpha-BTX-A647 binding fluorescence, higher = more signal
# Albumin (Bos taurus) = Albumin (Bos taurus) (UniProt P02769); experiment: compounds binding labelled BSA control protein – biochemical, small-molecule microarray, Alexa647 label, 635/667 nm fluorescence, artefact control for SMM control protein annotation, profiling panel (AID 1118); settings: BSA-A647 binding, fluorescence 635 nm, higher = more signal;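 note: score merges 667 nm emission intensity and signal-to-noise per printed compound spot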
# [11] = probe aXIP binding to arrayed compounds – biochemical, NeuroSMM set, 635/667 nm fluorescence, primary screen (AID 1119); settings: small-molecule microarray, higher = more signal, called active from +8 up or from −8 down;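 note: probe is the protein aXip251-270 applied at 1 µg/mL to compound-printed slides; binding of probe to printed compounds measured as 667 nm fluorescence plus signal to noise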
# [12] = probe aNOTCH3 binding on compound microarray – biochemical, small-molecule microarray, 635/667 nm fluorescence, primary screen (AID 1120); settings: higher = more signal;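 note: probe is a biotin-tagged antibody raised against NOTCH3 rather than NOTCH3 protein; score merges spot fluorescence near 667 nm with spot signal to noise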
# [13] = probe aNOTCH2 binding on compound microarray – biochemical, small-molecule microarray, 635/667 nm fluorescence, primary screen (AID 1121); settings: higher = more signal;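 note: score merges feature fluorescence read at 667 nm with its signal to noise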
# [14] = target: Carbonic anhydrase 2 (Homo sapiens) (UniProt P00918); experiment: compounds binding carbonic anhydrase 2 – biochemical, small-molecule microarray, Alexa647-labelled CAII, profiling panel (AID 1122); settings: CAII-A647 binding fluorescence, higher = more signal
# [15] = COS7 lysate on small-molecule microarray, probe aHis, 635 nm (AID 1123); settings: COS7 cell lysate, fluorescence, higher = more signal;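 note: z-score combines 667nm fluorescence intensity with signal-to-noise per printed compound spot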
# [16] = probe aLAP1 signal on lysate-treated microarray – cell lysate, small-molecule microarray, COS7 lysate, primary screen (AID 1124); settings: probe aLAP1, fluorescence, higher = more signal;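 note: lysate comes from COS7 cells expressing LAP1 and is applied at 0.3 µg/mL; score merges spot fluorescence near 667 nm with signal-to-noise over triplicate slides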
# Sam68 (KHDRBS1) = experiment: compounds binding KHDRBS1 protein – biochemical, small-molecule microarray, 635 nm fluorescence, primary screen (AID 1125); settings: higher = more signal;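 note: score merges 667 nm channel intensity with signal to noise over triplicate slides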
# [17] = test system: Chordin-like protein 2 (CHRDL2); experiment: compounds binding chordin-like 2 – biochemical, small-molecule microarray, 635 nm fluorescence, primary screen (AID 1126); settings: fluorescence 635 nm, higher = more signal;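 note: printed compound slides probed with Chrdl2 protein at 4 µg/mL for 1 h at 4 C; score merges 667 nm emission intensity with signal to noise over three replicate slides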
# [18] = target: Concanavalin-A (Canavalia ensiformis) (UniProt P02866); experiment: compounds binding concanavalin A lectin – biochemical, small-molecule microarray, Alexa647 label, 635 nm, artefact control for SMM control protein annotation, primary screen (AID 1127); settings: ConA-A647 binding fluorescence, higher = more signal;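 note: z combines 667 nm emission intensity with signal-to-noise across three replicate slides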
# Chain of Concanavalin-A (Canavalia ensiformis) (P02866 whole entry, looked up): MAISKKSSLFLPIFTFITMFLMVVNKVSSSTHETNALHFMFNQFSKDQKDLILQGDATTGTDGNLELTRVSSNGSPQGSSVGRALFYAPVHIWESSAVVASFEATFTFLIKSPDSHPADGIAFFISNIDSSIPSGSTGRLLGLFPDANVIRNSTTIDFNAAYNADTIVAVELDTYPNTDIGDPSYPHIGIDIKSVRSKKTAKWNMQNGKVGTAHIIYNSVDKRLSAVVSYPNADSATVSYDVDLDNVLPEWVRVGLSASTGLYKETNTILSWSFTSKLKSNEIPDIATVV
# Chain of Left-right determination factor 2 (Homo sapiens) (O00292 whole entry, looked up): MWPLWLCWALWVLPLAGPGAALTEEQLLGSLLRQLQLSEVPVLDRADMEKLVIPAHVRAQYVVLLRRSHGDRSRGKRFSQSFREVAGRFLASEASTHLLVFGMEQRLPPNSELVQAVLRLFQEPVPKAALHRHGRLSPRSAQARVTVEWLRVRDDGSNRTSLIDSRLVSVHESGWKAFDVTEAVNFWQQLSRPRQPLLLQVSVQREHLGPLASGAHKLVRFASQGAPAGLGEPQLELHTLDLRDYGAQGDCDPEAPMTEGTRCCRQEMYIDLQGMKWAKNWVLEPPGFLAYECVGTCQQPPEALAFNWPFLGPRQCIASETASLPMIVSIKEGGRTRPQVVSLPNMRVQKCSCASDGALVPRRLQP
# Chain of Alpha-bungarotoxin (Bungarus multicinctus) (P60615 whole entry, looked up): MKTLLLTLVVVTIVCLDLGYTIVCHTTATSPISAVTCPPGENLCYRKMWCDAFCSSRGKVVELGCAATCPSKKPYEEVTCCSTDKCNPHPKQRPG
# Chain of Albumin (Bos taurus) (P02769 whole entry, looked up): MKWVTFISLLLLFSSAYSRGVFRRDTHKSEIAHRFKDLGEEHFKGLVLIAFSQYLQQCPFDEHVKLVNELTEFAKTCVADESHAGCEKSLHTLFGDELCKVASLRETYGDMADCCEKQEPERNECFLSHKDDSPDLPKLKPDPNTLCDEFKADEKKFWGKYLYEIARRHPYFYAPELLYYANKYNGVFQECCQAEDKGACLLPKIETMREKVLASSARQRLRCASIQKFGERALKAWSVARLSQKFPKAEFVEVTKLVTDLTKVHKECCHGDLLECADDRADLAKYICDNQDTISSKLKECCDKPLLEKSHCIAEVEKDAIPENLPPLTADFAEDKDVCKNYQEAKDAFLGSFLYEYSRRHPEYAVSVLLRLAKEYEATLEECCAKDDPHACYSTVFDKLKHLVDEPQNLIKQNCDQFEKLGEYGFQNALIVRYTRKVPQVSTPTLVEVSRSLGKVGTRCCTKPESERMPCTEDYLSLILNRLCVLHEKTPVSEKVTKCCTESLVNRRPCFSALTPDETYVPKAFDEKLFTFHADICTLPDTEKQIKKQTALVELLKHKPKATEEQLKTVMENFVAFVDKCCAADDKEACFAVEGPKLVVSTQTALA
# Chain of Torsin-1A-interacting protein 1 (Homo sapiens) (Q5JTV8 whole entry, looked up): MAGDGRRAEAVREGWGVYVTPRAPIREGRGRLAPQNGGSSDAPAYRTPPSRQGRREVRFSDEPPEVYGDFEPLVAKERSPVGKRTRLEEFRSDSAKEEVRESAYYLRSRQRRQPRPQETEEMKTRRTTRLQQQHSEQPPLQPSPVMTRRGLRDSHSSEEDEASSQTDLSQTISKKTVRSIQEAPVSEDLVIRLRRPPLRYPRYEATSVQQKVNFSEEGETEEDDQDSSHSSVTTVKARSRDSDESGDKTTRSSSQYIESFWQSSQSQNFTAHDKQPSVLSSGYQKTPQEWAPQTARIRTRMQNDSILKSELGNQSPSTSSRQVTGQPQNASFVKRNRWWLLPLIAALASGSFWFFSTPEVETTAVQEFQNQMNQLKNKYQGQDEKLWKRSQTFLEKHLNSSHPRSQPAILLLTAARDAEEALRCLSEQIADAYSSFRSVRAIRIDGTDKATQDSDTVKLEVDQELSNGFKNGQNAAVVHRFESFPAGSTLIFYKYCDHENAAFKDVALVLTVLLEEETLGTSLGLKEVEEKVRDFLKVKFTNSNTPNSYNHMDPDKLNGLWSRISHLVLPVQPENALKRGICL
Structure (SMILES),composite z-score [1],z-score [2],composite z-score [3],composite z-score [4],composite z-score [5],composite z-score [6],composite z-score [7],composite z-score [8],composite z-score [9],composite z-score [10],composite z-score (Albumin (Bos taurus)),composite Z-score [11],composite z-score [12],composite z-score [13],composite z-score [14],composite z-score [15],composite z-score [16],composite z-score (Sam68 (KHDRBS1)),composite z-score [17],composite z-score [18]
COC(=O)[C@@]1(Cc2ccc(OC)cc2)[C@H]2c3cc(C(=O)N4CCCC4)n(Cc4ccc(OC(F)(F)F)cc4)c3C[C@H]2CN1C(=O)c1ccccc1,-0.0023,-2.48,-0.251,1.72,1.13,0.402,0.358,1.65,-0.401,1.25,0.943,0.308 (inactive),0.142,0.194,-0.0687,-0.0543,-0.347,-0.582,-0.818,1.01
C=C(CCCC)C(=O)CC[C@H](OC(C)=O)c1ccc(OCCO)cc1,-0.319,-2.73,-0.0558,-0.0294,-0.92,-0.102,-0.262,0.0989,-0.346,0.657,0.551,0.517 (inactive),-0.292,-0.181,-0.43,-0.543,-0.52,-0.578,-0.858,0.924
C[C@@]12COC[C@]13C=C(Br)[C@H](C2)[C@@]1(CO1)C3=O,-2.3,-2.64,-0.777,-0.66,-0.691,-0.176,-0.214,-0.256,-1.17,-0.455,-0.717,0.112 (inactive),-0.315,-0.124,-0.643,-0.47,0,-1.91,-0.211,-0.858
O=C1[C@@H]2[C@@H](CC(COc3ccccc3)=C3[C@@H](CCc4ccccc4)OB(O)C[C@@H]32)C(=O)N1Cc1ccccc1,-0.458,-1.36,0.222,0.0454,0.171,-0.124,-0.0011,-0.465,-0.0169,-0.0025,-0.0421,0.196 (inactive),0.0242,-0.13,0.413,0.782,0.111,-0.258,0.139,0.0019
Cc1cccc([C@H]2C[C@H]3C(Br)=C[C@@H]2C(=O)[C@]32CO2)c1,-0.97,-2.5,0.174,-0.206,-0.41,-0.18,-0.341,-0.0784,-0.188,0.106,-0.904,0.289 (inactive),-0.125,-0.16,-0.255,-0.498,-0.552,-0.721,0.563,-0.051
COc1ccc([Si](C)(C)[C@@H]2[C@@H](CC(=O)N3Cc4ccccc4C[C@H]3CO)O[C@]3(C(=O)N(Cc4ccc(N5CCC5=O)cc4)c4ccccc43)[C@H]2C)cc1,1.02,-3.58,0.759,1.04,-0.0245,-0.124,-0.16,-0.388,1.24,0.963,0.502,-0.0662 (inactive),-0.0362,-0.234,0.337,1.14,0.421,1.24,1.19,1.08
CC(C)N1CC=CC23O[C@@H]4/C=C\CCCOC(=O)C4[C@H]2C(=O)N(CCCCCCO)[C@@H]3C1=O (stereo not given in full),0.509,-0.276,-1.46,-0.954,-0.488,-0.0643,-0.346,0.345,0.881,-1.5,-0.616,0.379 (inactive),-0.277,-0.0895,0.938,1.28,1.14,0.223,-1.26,-1.02
